The values below come from PubChem BioAssay AID602336 (NMMLSC, 2012).

The list shows a part of the results. The source made the active and inactive calls. Rule as the data show it: active = inhibition above about 25%; inactive = the rest.

One may read the inhibition as the change of the read-out against control, counted positive when it falls.

This assay has as its system Botulinum neurotoxin type F light chain protease (Clostridium botulinum). Nature of the assay: inhibition of botulinum toxin F LC protease – biochemical, flow cytometry, cherry pick 2, confirmation (AID 602336). As to conditions: multiplex microsphere protease cleavage assay, at 10 µM, hits give high values. On the technique in general: A flow cytometer gives signals particle by particle.
In the case of `O=C(CN1CCN(c2ccccc2O)CC1)NC(=O)NCc1ccccc1`, the inhibition was -4.3% (inactive).

Take `CCOc1ncccc1C(=O)OCC(=O)c1c[nH]c2ccccc12`: the inhibition was 3% (inactive).

On to `Cc1ccc(CNC(=O)c2cccc3c2C(=O)c2ccc(N4CCC(C)CC4)cc2S3(=O)=O)cc1`, for which the inhibition was 6.1% (inactive).

With `O=C(OCC(=O)c1c[nH]c2ccccc12)c1cccc(O)c1`, the inhibition was -3.8% (inactive).

Regarding `CC(=O)OCCN(CCCn1c(-c2ccncc2)nc2ccccc21)c1nc(-c2ccc(C)cc2)cs1`, the inhibition was 4% (inactive). The figure for `Cc1cc2cc(CNC(=O)c3ccc(S(=O)(=O)N4CCOCC4)cc3)ccc2[nH]1` is -10.8% (inactive). In the case of `Cc1cc2ccccc2n1CCNC(=O)COc1ccc2ccccc2c1` it was -12.9% (inactive). In the case of `COc1ccc(-c2cc3c(c4c2ccn4C)C2CCC3C2)cn1` (stereo not drawn) it was 4.4% (inactive).
